# Assay outcomes: PubChem BioAssay, Sanford-Burnham Center for Chemical Genomics
# PABP FP inh: blocks human PABP binding to poly(A) RNA | P11940 | fluorescence polarization | inhibition, % at 35 µM | hit rate 1% among 290,000;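 also: calls also rest on retests at 20 µM and on dose response follow-up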
# PABP1 MLLE inh: blocks PAM2 peptide binding to the PABP1 MLLE domain | GST-MLLE / FITC-PAM2 fluorescence polarization | inhibition, % at 20 µM | AID 588489 | P11940 | hit rate 0.36% among 360,000; in the data active = inhibition above about 35%, passing the limit was not always enough
# PHOSPHO1 inh: inhibitors of human PHOSPHO1 phosphatase; recombinant PHOSPHO1, absorbance phosphatase assay; hit rate 1.1% among 290,000; inhibition, % at 13.3 µM; Q8TCT1; AID 1565; in the data active = inhibition above about 60%
# Target sequence (Q8TCT1 whole entry, looked up): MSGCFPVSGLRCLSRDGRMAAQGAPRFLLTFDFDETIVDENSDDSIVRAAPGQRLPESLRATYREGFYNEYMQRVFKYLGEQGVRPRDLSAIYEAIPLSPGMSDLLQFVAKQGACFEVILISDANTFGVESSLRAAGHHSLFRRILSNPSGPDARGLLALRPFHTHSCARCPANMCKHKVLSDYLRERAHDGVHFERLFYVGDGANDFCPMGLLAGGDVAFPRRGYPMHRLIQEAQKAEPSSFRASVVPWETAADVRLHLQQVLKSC
# CRFR2-BP antag: antagonists of CRF-binding protein/CRF-R2 receptor complex; AID 588475; hit rate 0.59% among 350,000; inhibition, % at 11.8 µM; HEK293 CRF-R2/CRF-BP, CRF-induced calcium fluorescence;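 active = inhibition of the ligand-induced calcium signal above about 50% at the single tested concentration, limit read from the data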
# eIF4H FP inh: inhibitors of RNA binding by human eIF4H; eIF4H fluorescence polarization binding assay; Q15056; hit rate 0.94% among 290,000; AID 2012; inhibition, % at 35 µM;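 also: calls also rest on retests at 20 µM and on dose response follow-up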
# A number is an active result; . = inactive; ? = inconclusive; / = no result shown; + = active, no number; ! = a repeat was not active. The list is not random: actives were taken first. Their share in the collection is about 2.6%. Unless noted, no rule for the calls is given here.
SMILES,PABP FP inh,PABP1 MLLE inh,PHOSPHO1 inh,CRFR2-BP antag,eIF4H FP inh
Cn1c(C(=O)NCCc2ccccc2)cc(=O)n(C)c1=O,.,.,.,71,.
NS(=O)(=O)c1ccc(CCNC(=O)c2ccc[nH]c2=S)cc1,.,.,.,.,.
Cc1c(NC(=S)NC(=O)CSc2ccc(Cl)cc2)cccc1C(=O)O,.,41,.,.,.
O=C(COC(=O)/C=C/c1ccco1)NCc1ccco1,.,.,.,.,86
CCOC(=O)c1ccc(NC(=O)CCS(=O)(=O)c2ccc(Br)s2)cc1,.,.,.,.,.
CS(=O)(=O)c1ccc(S(=O)CC(=O)OCc2ccccc2)c([N+](=O)[O-])c1 (stereo not drawn),.,.,.,53,.
O=C(CCS(=O)(=O)c1ccc(Br)cc1)NCc1ccco1,.,.,.,.,80.8
c1ccc(CSc2nccc(-c3ccco3)n2)cc1,/,.,/,.,/
COCCN1CCC(CNCc2cn[nH]c2-c2ccc(C)c(C)c2)C1 (stereo not drawn),.,.,.,.,.
COc1ccc(C(=S)N2CCN(c3ccccc3Cl)CC2)cc1OC,.,40,.,.,.
O=C(Nc1ccc(F)cc1F)N1CCN(CCc2ccccc2)CC1,.,.,68,.,.
Cc1[nH]c2ccccc2c1C(=O)C(=O)NCc1nnnn1-c1ccc(F)cc1,/,.,/,.,/
Cc1ccc(-c2nnc(SCC(=O)Nc3sc(C)c(C)c3C#N)n2C)cc1,.,.,.,.,.
CCOC(=O)Cn1c(=O)oc2cc(S(=O)(=O)NC(C)(C)CC)ccc21,.,.,.,89,.
CCOc1cccc(=O)c2c(C)n(Cc3ccco3)c(C)c12,89,.,.,.,95
O=C(CSc1nccn1-c1cccc(Cl)c1)Nc1ccc2c(c1)OCCO2,.,.,74,.,.
c1ccc(CSc2nnc3c(n2)OC(c2ccco2)Nc2ccccc2-3)cc1 (stereo not drawn),.,.,.,.,4.0
Cc1nc(NC(=O)c2ccc(Cl)cc2)sc1Cc1ccc2c(c1)OCO2,.,.,71,.,.
CC12CCC(C(=O)Nc3ncc([N+](=O)[O-])s3)(OC1=O)C2(C)C (stereo not drawn),.,.,.,63.1,.
NC(=O)NC(=O)COC(=O)c1ccc(Cl)c(S(=O)(=O)N(Cc2ccccc2)c2ccc(Cl)cc2)c1,16,.,.,.,.
COc1ccc2ccccc2c1C1CC(=O)N2CN(C)CSC2=C1C#N (stereo not drawn),.,.,.,.,.
c1ccc(C2Nc3cccc4cccc(c34)N2)cc1,62,.,/,.,86
COc1ccc2c(c1)S/C(=C\C(=O)c1ccncc1)N2C,.,.,70,.,.
Cc1cc2oc(=O)cc(CN3CCCc4ccccc43)c2cc1C,.,.,74,.,.
CCC(CC)c1nnc(NC(=O)C2CC(=O)N(CCc3ccc(F)cc3)C2)s1 (stereo not drawn),.,32,.,.,.
SMILES,PABP FP inh,PABP1 MLLE inh,PHOSPHO1 inh,CRFR2-BP antag,eIF4H FP inh
O=C(Cc1cccs1)NNC(=O)C12CC3CC(CC(C3)C1)C2,.,.,61,.,.
CCCCC(=O)NNC(=S)NC(=O)c1ccc(C)cc1,.,.,.,.,.
CC(C)c1ccc(NC(=O)C2CCN(S(=O)(=O)c3ccc4c(c3)C(C)(C)C(=O)N4C)CC2)cc1,.,.,.,.,.
CCn1c(-c2cc(-c3ccccc3)sc2N)n[nH]c1=S,.,.,76.8,.,.
CCOC(=O)C1=NN(c2ccccc2)C2(S1)SC(C(C)=O)=C(C)N2c1ccccc1 (stereo not drawn),.,.,.,.,.
O=C(N/N=C/c1nn(-c2ccccc2)cc1-c1ccc(Cl)cc1)c1ccncc1,.,/,.,/,.
C[N+](C)(C)CCCCCCC(=O)/C=N/O,.,.,.,.,.
O=C(NNC(=O)c1ccccc1C(=O)O)c1ccc(O)cc1,.,.,.,58,.
Cc1ccc(NC(=O)CN(C)C(=O)c2ccc(C(F)(F)F)cc2)cc1,.,.,.,.,.
CCN(CC)CCNc1ccc(CO)c2oc3ccccc3c(=O)c12,/,.,/,.,/
CCc1nc2nc(C)c(NS(=O)(=O)c3ccc(C)c(C)c3)c(=O)n2[nH]1,.,.,.,.,.
CC1CC1C(=O)Nc1nc(-c2ccccn2)cs1 (stereo not drawn),.,.,78,.,.
COc1ccc(Cl)cc1-c1cc(C(=O)Nc2ccc(Br)cc2)[nH]n1,/,.,/,/,/
CCCN1Cc2cccc(C(=O)N3CCN(c4ccc(OC)cc4)CC3)c2C1=O,.,.,.,.,.
Cc1ccc(C(=O)NC(=S)Nc2ccc(Oc3ccc(Cl)cc3)cc2)cc1,.,.,.,.,.
COc1ccc(-c2cccc(N3CCN(c4ccccn4)CC3)n2)cc1OC,/,.,/,/,/
O=C(COC(=O)c1ccccc1Nc1cccc(C(F)(F)F)c1)NCc1ccco1,.,.,.,.,54
COc1ccccc1C(O)c1ncc(-c2ccccc2C)[nH]1 (stereo not drawn),/,.,/,/,/
N#Cc1c(C(F)(F)F)cc(-c2ccco2)nc1SCc1ccncc1,.,.,82,.,.
C[C@@H](C(=O)Nc1nc(-c2ccccn2)cs1)N1C(=O)C2CCCCC2C1=O (stereo partly drawn),.,.,70,.,.
COc1ccc(C(=O)Nc2oc(-c3ccccc3)c(-c3ccccc3)c2C#N)cc1,.,.,.,.,.
CCOc1c(C)cc(-c2ncccc2O)cc1C,.,.,.,52!,.
COc1cc(OC)cc(C(=O)/C=C2\Sc3ccccc3N2C)c1,.,.,.,.,.
O=C(CSc1ncnc2ccccc12)NCc1ccc2c(c1)OCO2,.,.,.,.,+
O=c1cc(CSc2nnnn2-c2ccccc2)[nH]c2[nH]n(-c3ccccc3)c(=O)c12,62,.,.,.,79
CCN1CCN(C(=O)C2=CC(c3ccc(OC)cc3)=NS(=O)(=O)N2C)CC1,.,.,.,63,.
CCCC(=O)N1CCC1(C)C(=O)NCc1ccccc1SC (stereo not drawn),/,.,/,/,/
FC(F)(F)c1ccccc1Cc1c(-c2ccccc2)nc2ccc(Br)cn12,/,.,/,/,/
COc1ccc(CCn2c(=O)c3cccnc3n(Cc3cccc([N+](=O)[O-])c3)c2=O)cc1OC,.,.,.,52.0,.
O=C(Oc1cccc(C(=S)N2CCCCC2)c1)c1ccccc1,.,.,.,.,.
